The supplement of paper PMC12819154, “High-throughput peptide-centric local stability assay extends protein–ligand identification to membrane proteins, tissues and bacteria” (Nature Structural & Molecular Biology, 2025)
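Also: lysate desalted by size exclusion to strip endogenous ATP, peptide intensities built from DIA-NN precursor signals, and peptides missing any value discarded before comparison.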

These targets were tested with Nc1ncnc2c1ncn2[C@@H]1O[C@H](COP(=O)(O)OP(=O)(O)OP(=O)(O)O)[C@@H](O)[C@H]1O [adenosine 5'-triphosphate] (assay: log2 fold change of tryptic peptide abundance, ligand vs vehicle (limited proteolysis) (log2 ratio); higher = more trypsin-susceptible (destabilized)). Conditions: ligand concentration: 5 mM; sample: E. coli desalted lysate; replicate design: treated before aliquoting.
Experimental: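 HT-PELSA: desalted E. coli K-12 BW25113 lysate (with 12 mM MgCl2) incubated with 5 mM ATP (pH 7) or water for 30 min at 25 C, then a 4 min trypsin pulse at 22 C. Peptides were quantified by DIA-MS (4 replicates). Value is the peptide log2 fold change (treated/control); negative = stabilized. Scale: negative = ligand-stabilized region.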
“UniProt P0AB77 (peptide sequence: AGMDSHGFGMASVR, peptide start residue: 67)” was tested, and the log2 fold change was -0.449. Target “UniProt P42632 (peptide sequence: IKALPTYR, peptide start residue: 593)” has a log2 fold change of 0.596. “UniProt P77395 (peptide sequence: RQLYALLY, peptide start residue: 277)” gave a log2 fold change of 0.6. With “UniProt P37773 (peptide sequence: IIAVLEPRSNTMK, peptide start residue: 354)” the log2 fold change was 1.55. “UniProt P76014 (peptide sequence: EIGDADHGLNMNR, peptide start residue: 32)” was tested, and the log2 fold change was -2.08. “UniProt P16525 (peptide sequence: TTFEHIVTVESELPTAAR, peptide start residue: 122)” showed a log2 fold change of 0.318. For “UniProt P75796 (peptide sequence: VHGLLPGKDAAAR, peptide start residue: 430)”, the log2 fold change was 1.01. Work on “UniProt P0AFI5 (peptide sequence: YTHFADASR, peptide start residue: 264)” yielded a log2 fold change of -0.35. For “UniProt P14375 (peptide sequence: LNVVAIEVPSLR, peptide start residue: 302)”, the log2 fold change was -1.45. In the case of “UniProt P75824 (peptide sequence: AGVCGCCK, peptide start residue: 275)”, the log2 fold change is reported as 0.616. With “UniProt P43329 (peptide sequence: IAEELKTEPGGCIGYK, peptide start residue: 142)” the log2 fold change was -2.41.
